Source: PubChem BioAssay
Pf Dd2 inh – inhibitors of Plasmodium falciparum Dd2 growth. P. falciparum Dd2 growth, SYBR Green, 72 h. Potency, µM (top dose mostly 28.9 µM), hits mostly inhibitors. 4.3% of 120,000 active. AID 1347417; active = well fitted inhibition curve with a large enough effect; note: nearly all actives have a fitted effect of over 65% in size
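Readout: SYBR Green fluorescence, 485 nm excitation, 535 nm emission, after ~16 h lysis at 37C. Before that, Dd2-infected red cells (2.5% hematocrit) grew 72 h with compound, 29 uM top final concentration.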
Large screens that a line does not name were inactive. The sample as a whole holds a higher share of hits than the screen did.

CCc1ccc(CNC(=O)c2ccc(CN3C(=O)NC4(CCOCC4)C3=O)cc2)cc1	none
COc1ccc(-n2nc3c(N4CCCC(C(=O)NCCc5ccc(C)cc5)C4)nnc(C)c3c2C)cc1 (configuration not stated)	Pf Dd2 inh 8.9µM
O=C(Nc1ccc(F)cc1)C1CN(c2cccc(Cl)c2)C(=O)N1 (configuration not stated)	none
CCC(=O)N1c2ccccc2CC1C(=O)NCCCN1CCN(c2ccc(F)cc2)CC1 (configuration not stated)	none
O=C1CCN(S(=O)(=O)c2cccs2)CCCCCCN1	none
Cc1ccc(NC(=O)NCC2CCOCC2)c(C)c1	none
O=C1CO[C@H]2CCN(Cc3ccccc3)CC[C@@H]2N1CCc1cccnc1	none
CC(=O)NC[C@@H]1C=C(C)[C@H](CC(=O)NCc2cccnc2)C[C@H]1C(C)C	none
CC(=O)N1CCC(C2CCN(Cc3ccc(C)cn3)C2)CC1 (configuration not stated)	none
O=C(CSc1nc(=O)[nH]c2c1CCC2)NCc1ccccc1	none
COCCN1C(=O)[C@@H]2C[C@@H](CN2C(=O)c2ccc(Cl)cc2)Oc2ccccc21	none
Cc1cccc(OCC2(CNS(=O)(=O)c3ccc(Cl)cc3)C[C@@H](O)[C@@H](O)C2)n1 (some centres not stated)	none
Cc1ccc(-c2nn(-c3cccc(F)c3)cc2CN(C)CCO)o1	Pf Dd2 inh 7.9µM
COc1ccc(Cl)cc1Nc1ncnc2c1c(-c1ccccc1)cn2-c1ccccc1	none
COc1ccccc1CN(Cc1ccccc1OC)C[C@@H]1C=C(C)[C@H](Cc2nc3c(C)cccc3[nH]2)C[C@H]1C(C)C	none
CCN(C1CCOCC1)C1CN(C(=O)c2nccn2C)C1	none
CN(C)CC(=O)N1Cc2ccccc2CC2(CCCN(C)C2)C1 (configuration not stated)	none
Fc1ccccc1CCNc1cc(Cl)nc2ccnn12	none
Cc1cccc(NC(=O)CC2CCCN(c3cnn(C)c(=O)c3)C2)c1 (configuration not stated)	none
COc1cc(C)c(-c2nc(CN3CCN(C)C(=O)C3)c(C)o2)cc1C	none
CC(=O)c1ccc(NC(=O)Cn2c(-n3nc(C)cc3C)nc(C)cc2=O)cc1	none
O=C(NCCCc1ccccc1)c1nnn2c1COC(c1ccc(Br)cc1)C2 (configuration not stated)	none
Cc1noc2c(NCCN3CCOCC3)cc(-c3ccc(Cl)cc3)nc12	none
Cc1ccc(NC(=O)CN2C(=O)CCSc3ccc(S(=O)(=O)N4CCCC4)cc32)cc1C	none
O=C(OCc1ccccc1)N1CCOCC12CCN(Cc1ncccn1)CC2	none
Cn1nc(C2CCN(C(=O)COc3ccc(F)cc3)CC2)c2c1CCOC2	none
CCCCNC(=O)CC(c1ccc(OC)cc1OC)c1c[nH]c2c(CC)cccc12 (configuration not stated)	none
CCc1cccc(NC(=O)c2ccc3c(c2)N(CC)C2CCCCCN2C3=O)c1 (configuration not stated)	Pf Dd2 inh 5.62µM
COc1ccc(OC)c(CN2CCN(Cc3ccccc3F)C(CCO)C2)c1 (configuration not stated)	none
COc1ccc(OC)c(NC(=O)c2ccc3c(SCC(=O)O)c4c(nc3c2)CCCC4)c1	Pf Dd2 inh 10µM
COCCc1noc(-c2ccccc2OC2CN(C(=O)C(C)C)C2)n1	Pf Dd2 inh 3.2µM
CCN(CC)S(=O)(=O)c1ccc(C(=O)NCCSc2c(-c3ccccc3)[nH]c3ccccc23)cc1	Pf Dd2 inh 11.2µM
CN(C)c1ccc2ncc(Nc3cc(F)cc(N4CCOCC4)c3)n2n1	Pf Dd2 inh 10µM
CN1C[C@H](C(=O)Nc2nccs2)C[C@H]1c1cccc(C(F)(F)F)c1	Pf Dd2 inh 2.82µM
O=C(Cn1ccn2nc(-c3ccc(F)cc3)c(CO)c2c1=O)NCCCc1ccccc1	none
CC(C)N1C(=O)[C@@H]2[C@@H](CCN2C(=O)CSCC(=O)O)N(Cc2cccc(F)c2)C1=O	none
COc1ccc(C(CNC(=O)c2oc3cc(C)c(Cl)cc3c2C)N2CCCCC2)cc1 (configuration not stated)	none
Cc1nn(Cc2ccccc2)c(C)c1[C@@H]1C=C[C@@H](NC(=O)Nc2cccc(C#N)c2)C1	none
CCn1cc(C(=O)NCCCN2CCCC(C)C2)c(=O)c2cc(S(=O)(=O)N(C)C3CCCCC3)ccc21 (configuration not stated)	Pf Dd2 inh 1µM
CCC(C)NC(=O)Cn1c(-c2cccs2)cc2cc(Cl)ccc21 (configuration not stated)	none
CC(C)Oc1cccc2c1c(NC(=O)C1CCN(C)C1)nn2Cc1ccccc1 (configuration not stated)	Pf Dd2 inh 2.24µM
CCOC(=O)C1(Cc2ccc(OC)cc2)CCN(C(=O)c2cccc(Cl)c2)CC1	none
O=C(CN1CCOc2ccccc2C1)N[C@H]1CCOC[C@H]1C1CCOCC1	none
CCN(C(=O)Cn1cnc2onc(-c3ccc(F)cc3)c2c1=O)c1ccc(OC)cc1	Pf Dd2 inh 11.2µM
CCn1nccc1C(=O)N1CCC(c2nc(C3CCOCC3)no2)CC1	none
Cc1ccc(NC(=O)c2c(NC(=O)Cc3ccccc3)sc3c2CCC3)cc1	none
CC(C)(O)C1CCCN(C(=O)c2cc(COc3ccccc3F)[nH]n2)C1 (configuration not stated)	none
COc1ccccc1N1CCN(c2ncnc3c2cnn3-c2cc(Cl)ccc2C)CC1	Pf Dd2 inh 8.9µM
O=C(NC1CC1)C1CCc2nnc(C3CC3)n21 (configuration not stated)	none
O=C1NC2(Cc3ccccc31)CN(CC1CCCC1)C2	none
Cc1cc(C(=O)N2CCC3(CC2)NCCc2c3[nH]c3ccccc23)nn1C	none
CCCc1cc(C(=O)N[C@H](c2ccccn2)C2CC(O)C2)cs1 (some centres not stated)	none
CC(C)c1nccn1CCCNC(=O)c1ccc(-c2cccc(F)c2)nc1	none
C=CCNC(=O)c1cccc2c(C)nnn12	none
COc1ccccc1-c1nn2c(=O)cc(CN3CCN(S(=O)(=O)c4ccc(C)cc4)CC3)nc2s1	none
CCN1CCCC2(Cc3ccccc3CN(C(=O)CCNC(C)=O)C2)C1 (configuration not stated)	none
CN(Cc1cc(-c2cccs2)n[nH]1)C[C@@H]1CCCN2CCCC[C@H]12	Pf Dd2 inh 7.1µM
N#Cc1ccc(C(=O)N2CCCCCNC(=O)[C@@H]3CCCC[C@@H]32)cc1	none
CCC(NC(=O)c1cc(OC)ccc1OC1CCN(C(C)=O)CC1)c1ccc(F)cc1 (configuration not stated)	none
COCc1nc(-c2ccc(OC3CCN(C(=O)Cc4c[nH]c5ccccc45)C3)cc2)no1 (configuration not stated)	none
CN(C)CCNC(=O)c1nc(-c2ccccc2)cc2[nH]ccc12	none
COc1ccc(CN2C(=O)[C@@H]3C[C@@H](O)CN3C3(CNC3)C2=O)cc1	none
O=C1NCCCCCCN(C(=O)C2CCC2)[C@H]2CCCC[C@@H]12	none
O=C(NCc1ccccc1)[C@H]1CN2CCC1C[C@@H]2Cn1cc(CSc2ccccc2)nn1 (some centres not stated)	none
O=C(c1ccc(Cl)cc1)N1CCC(N2CCCCC2=O)CC1	none
COc1cc(NC(=O)N2c3ccccc3CC2c2nc(C3CC3)no2)cc(OC)c1 (configuration not stated)	none
